A number with no mark means an inactive call.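 How the source made its calls: active = AUC reduced over 20% with Padj below 0.05 in at least 2 of 3 replicates; inactive = otherwise.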
Experiments:
Experiment in all cases: growth AUC relative to DMSO control (median of replicates) (fraction); higher = more growth (less inhibition), active = hit call of the paper
Settings in all cases: 20 µM; 24 h
Akkermansia muciniphila = test system: Akkermansia muciniphila
Summary of the method: (§1)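 In round-bottom 96-well plates sealed with pierced gas-permeable seals, gut bacterial monocultures in mGAM were grown anaerobically at 37 °C from OD600 0.05 with 20 µM compound (1% DMSO). OD600 readings were taken hourly for 24 h, and the minimum OD was set to 0. Area under the growth curve was then normalised to the plate median of solvent-only wells, or to row and column medians on the industrial chemical plate. The value given is the median of three biological replicates grown on separate days.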

Bacteroides caccae = test system: Bacteroides caccae
Summary of the method: as §1

Bacteroides clarus = test system: Bacteroides clarus
Summary of the method: as §1

Bacteroides dorei = test system: Bacteroides dorei
Summary of the method: as §1

Bacteroides stercoris = test system: Bacteroides stercoris
Summary of the method: as §1

[1] = test system: Bacteroides thetaiotaomicron
Summary of the method: as §1

Bacteroides uniformis = test system: Bacteroides uniformis
Summary of the method: as §1

[2] = test system: Bifidobacterium longum subsp. longum
Summary of the method: as §1

Clostridium difficile = test system: Clostridium difficile
Summary of the method: as §1

Collinsella aerofaciens = test system: Collinsella aerofaciens
Summary of the method: as §1

Coprococcus comes = test system: Coprococcus comes
Summary of the method: as §1

Escherichia coli ED1a = test system: Escherichia coli ED1a
Summary of the method: as §1

Escherichia coli IAI1 = test system: Escherichia coli IAI1
Summary of the method: as §1

Eubacterium rectale = test system: Eubacterium rectale
Summary of the method: as §1

[3] = test system: Fusobacterium nucleatum subsp. animalis
Summary of the method: as §1

Lactobacillus gasseri = test system: Lactobacillus gasseri
Summary of the method: as §1

Lactobacillus paracasei = test system: Lactobacillus paracasei
Summary of the method: as §1

Odoribacter splanchnicus = test system: Odoribacter splanchnicus
Summary of the method: as §1

[4] = test system: Parabacteroides distasonis
Summary of the method: as §1

Parabacteroides merdae = test system: Parabacteroides merdae
Summary of the method: as §1

Row | Structure (SMILES) | growth AUC (Akkermansia muciniphila) | growth AUC (Bacteroides caccae) | growth AUC (Bacteroides clarus) | growth AUC (Bacteroides dorei) | growth AUC (Bacteroides stercoris) | growth AUC [1] | growth AUC (Bacteroides uniformis) | growth AUC [2] | growth AUC (Clostridium difficile) | growth AUC (Collinsella aerofaciens) | growth AUC (Coprococcus comes) | growth AUC (Escherichia coli ED1a) | growth AUC (Escherichia coli IAI1) | growth AUC (Eubacterium rectale) | growth AUC [3] | growth AUC (Lactobacillus gasseri) | growth AUC (Lactobacillus paracasei) | growth AUC (Odoribacter splanchnicus) | growth AUC [4] | growth AUC (Parabacteroides merdae)
1 | Cc1cccc2sc3nncn3c12 | 0.892 | 0.989 | 0.965 | 1.04 | 1.03 | 0.993 | 1.01 | 0.964 | 0.973 | 1.07 | 0.98 | 0.987 | 0.977 | 0.939 | 0.988 | 1.05 | 0.957 | 1.03 | 0.991 | 1
2 | CNC(=O)CSP(=S)(OC)OC | 1.19 | 1 | 0.994 | 0.901 | 0.954 | 1.01 | 1 | 1.01 | 0.978 | 0.974 | 1.01 | 0.977 | 0.959 | 1.06 | 0.957 | 0.911 | 0.962 | 0.954 | 0.9 | 0.979
3 | C=C(C)CN(CC)c1c([N+](=O)[O-])cc(C(F)(F)F)cc1[N+](=O)[O-] | 0.843 | 1.02 | 0.965 | 1.02 | 0.926 | 0.998 | 0.968 | 0.933 | 1.04 | 1 | 0.985 | 0.921 | 0.968 | 0.921 | 0.912 | 1.03 | 1.14 | 1.01 | 1.02 | 1.01
4 | COP(=O)(OC)OC=C(Cl)Cl | 1.04 | 1.05 | 1.01 | 0.984 | 1.17 | 1.03 | 1.03 | 1.04 | 1.05 | 1.01 | 1.03 | 1.01 | 1.02 | 1.04 | 1.09 | 0.912 | 1.04 | 1.01 | 1.05 | 1.01
5 | O=[N+]([O-])c1ccc2ccc3cccc4ccc1c2c34 | 0.948 | 0.59 (active) | 0.783 (active) | 0.851 | 0.179 (active) | 0.737 (active) | 0.877 | 1.3 | 0.913 | 0.983 | 0.972 | 0.988 | 0.99 | 0.577 (active) | 0.401 (active) | 0.99 | 1.02 | 0.0656 (active) | 0.579 (active) | 0.495 (active)
6 | CCS(=O)Cc1ccccc1OC(=O)NC (stereo not given) | 1.22 | 0.98 | 0.986 | 0.943 | 0.992 | 1 | 0.945 | 0.966 | 0.979 | 0.977 | 1.01 | 0.977 | 0.971 | 1.11 | 1.05 | 0.854 | 1.01 | 0.975 | 0.8 | 0.997
7 | OC(c1ccc(Cl)cc1)(c1ccc(Cl)cc1)C(Cl)(Cl)Cl | 1.07 | 0.962 | 0.409 (active) | 0.954 | 0.0157 (active) | 0.379 (active) | 0.0202 (active) | 0.973 | 1.03 | 0.973 | 1.01 | 0.998 | 1.03 | 0.805 | 0.977 | 0.162 (active) | 1.01 | 0.687 (active) | 0.0387 (active) | 0.777 (active)
8 | C[N+](C)(C)CCCl.[Cl-] | 1.06 | 1.01 | 1.03 | 0.983 | 1.08 | 1.02 | 1.01 | 0.997 | 1 | 1.02 | 1.05 | 1.02 | 1.03 | 1.04 | 1.11 | 0.944 | 1.05 | 1.01 | 1.06 | 1.03

Reference: the supplement of paper PMC12669032
